The record followed here is ChEMBL document CHEMBL4513216, “Probing the Open Global Health Chemical Diversity Library for Multistage-Active Starting Points for Next-Generation Antimalarials” (ACS Infect Dis, 2020).

The whole screen tested about 69,000 compounds, of which about 8,600 (12%) showed an effect of 50% or more. This is one part of a sample in which strong results are shown more often than they occur.

The subject of this test is Plasmodium berghei. Briefly: Screen against P. berghei liver stage (PbLuc), transformed with Luciferase, at 10uM. It counts as functional, HepG2. The conditions noted are these: tested at 10 uM.
Take `CN(C)CCN1C(=O)C2(CCN(CC3CC3)CC2)c2ccccc21`: the INHIBITION was determined as 27.6%. On to `Cn1nc(C2CCN(C(=O)CN3CCCCC3)CC2)c2cccnc21`, for which the INHIBITION was 23.2%. As to `CN(C)C(=O)COc1ccccc1CN1CCCC2(C1)CN(C)C(=O)O2` (configuration not stated), the INHIBITION is on record as 57.5%. The same measure for `Fc1ccccc1CN1CCC(c2n[nH]c(C3CC3)n2)CC1`: -5.92%; for `CCC(C(=O)Nc1ccc2c(C)n[nH]c2c1)N1CCCC1=O` (configuration not stated): 53.6%. The same measure for `Cn1ncc2c(NCCn3cccc3)nc(C3CCCC3)nc21`: 29.4%; for `Cc1cc(Nc2cnccn2)nc(C2CCCN(CCO)C2)n1` (configuration not stated): 1.62%. The same measure for `CCCN1CCCC2(CCN(S(=O)(=O)c3cc(C)nn3CC)C2)C1=O` (configuration not stated): 21.2%. As to `Cc1csc(CN2C[C@@H]3CN(S(C)(=O)=O)CCO[C@@H]3C2)n1`, the INHIBITION is 33.1%.

Take `CCN(CC)S(=O)(=O)N1CC[C@H](c2ccccc2)[C@H]2NCCCC[C@H]21`: the INHIBITION is listed as 47.2%.

On to `Cc1cccc(S(=O)(=O)N2CC[C@H]3[C@H]2CCN3c2ncccn2)c1`, for which the INHIBITION is 5.36%. To `COc1cc(CNCC(O)c2ccc(C)cc2)cc2c1OCO2` (configuration not stated) belongs -5.25%.

Regarding `Cc1cc(C(=O)N2CCN[C@H](C)C2)c2ccc(F)cc2n1`, the INHIBITION stood at 12.2%.

As for `COCCN1CC[C@@H]2O[C@@H](COCC(=O)N3CCCC3)CC[C@@H]21`, the INHIBITION amounted to -23.2%. The same measure for `CC(C(=O)NCC(F)(F)F)N1CCC(N2CCN(C)C2=O)CC1` (configuration not stated): 35.9%; for `O=C(C1CCOCC1)N1CCO[C@H]2[C@@H](OCC3CC3)CC[C@@H]21`: -19.8%. To `CNC(=O)N1CC[C@H]2N(C)CC[C@@]2(C(=O)N2CCOCC2)CC1` belongs -18.4%; to `O=C1CC[C@H]2CN(C3CCOCC3)CC[C@H]2N1CCC1=CCCCC1`, 58.5%; to `NC(=O)N1CC[C@@H]2O[C@H](COCC(=O)N3CCCC3)CC[C@@H]21`, -27.9%. The same measure for `CCCN1CCC(CC(=O)N2CC(C)(C)[C@@](C)(O)C2)CC1`: 57.2%.

As to `CS(=O)(=O)N1CC[C@H]2C[C@@H](C(=O)N3CCOCC3)O[C@@H]2C1`, the INHIBITION came out at 25.4%. Take `COc1ccc(NC(=O)c2nc3ccccc3n(C)c2=O)c(OC)c1`: the INHIBITION was 3.19%.

For the compound `Cc1occc1C(=O)N1CCC[C@]2(C[C@@H](OCc3ccncc3)CO2)C1`, the INHIBITION turned out to be -9.67%. To `Cc1cccc(N2CCN(C(=O)NC(C)c3nncn3C)CC2)c1C` (configuration not stated) belongs -48.4%; to `CN1C(=O)CC(c2cnn(C)c2)C12CCN(C(=O)c1ccno1)CC2` (configuration not stated), 14.8%. To `O=S(=O)(CC1CCCN1S(=O)(=O)c1cccnc1)c1ccccc1` (configuration not stated) belongs 13.2%; to `Cc1cccnc1CN1CCN(C(=O)[C@@]23CNC[C@@H]2CN(C)C3)CC1`, 41.5%. Take `C[C@@H]1CN(CC(C)(C)N2CCCCC2)CC[C@@]1(O)C1CC1`: the INHIBITION was determined as 71.3%. To `Cc1ccc(N2CCC3(CCN(Cc4nccs4)CC3)CC2)nn1` belongs 26.5%; to `O=C(NCc1nc(C2CC2)no1)N1CCOC(c2ccccc2F)C1` (configuration not stated), 35%. The same measure for `Cc1cc(C)n(CCN2CCN(C(=O)c3ccc(Br)o3)CC2)n1`: -13.3%. For `CCCS(=O)(=O)N1C[C@@H]2C[C@H](C(=O)N3CCN(C)CC3)[C@H](C1)O2`, the INHIBITION is on record as 21.1%. To `O=C(C[C@@H]1COC[C@H]2CN(CC3CCOCC3)C[C@@H]12)N1CCCCO1` belongs 76.4%; to `CCC(C)NC(=O)Nc1cccc(OC)c1` (configuration not stated), -32%. For `CC(C)[C@H]1CN(C2Cc3ccccc3C2)C[C@@H]1NS(C)(=O)=O`, the INHIBITION is listed as 55%. The same measure for `Cc1ccc(C(=O)N2CC[C@@H]3CN(C4CCOCC4)CCO[C@@H]3C2)o1`: 22.2%. For `C1CCC(CO[C@@H]2CC[C@H]3[C@H]2OCCN3CC2CCOCC2)C1`, the INHIBITION is reported as 65.6%.
